The list is not random: actives were taken first. Their share in the collection is about 2.7%.
NadD block: inhibitors of Staphylococcus aureus NadD | purified NadD enzyme, colorimetric absorbance read-out | inhibition, % at 20 µM | 0.78% of 360,000 active | AID 602399; in the data active = inhibition above about 26%
MsrA inh: inhibitors of bovine MsrA; purified bovine MsrA, absorbance read-out; AID 651718; inhibition, % at 15.5 µM; 0.75% of 360,000 active; in the data active = inhibition above about 4.5%;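 note: 0% = vehicle wells with enzyme and 100% = reference inhibitor wells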
MsrA act: activates bovine MsrA enzyme; purified bovine MsrA, absorbance read-out; activation, % at 10.6 µM; 0.3% of 360,000 active; in the data active = activation above about 7.5%;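 note: 0% = vehicle and 100% = reference activator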
rCAG RNA binder: r(CAG) repeat RNA binding. TO-PRO-1 dye displacement fluorescence. inhibition, % at 3 µM. 1.3% of 370,000 active. AID 651821;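 active = inhibition above the plate cutoff, the mean of all test compounds on that plate plus 3 SD, cut at about 35% in these data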;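 note: 0% = DMSO alone and 100% = 100 µM mitoxantrone as full dye displacement; higher means more dye released from RNA so lower well fluorescence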
rCAG binder conf: r(CAG) RNA repeat binding, confirmation | inhibition, % at 3 µM | TO-PRO-1 dye displacement fluorescence | shares compounds with rCAG RNA binder | 70% of 4,300 active;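 active = inhibition above a per-plate cutoff, the mean inhibition of sample wells plus 3 SD, cut at about 35% in these data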;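 note: loss of TO-PRO-1 fluorescence as compound displaces dye from 1x1 AA loop RNA; 0% = DMSO only wells and 100% = 100 µM mitoxantrone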
dCAG dye counter: disrupts DNA CAG TO-PRO-1 complex, flagging rCAG hits | shares compounds with rCAG RNA binder | d(CAG) DNA oligo TO-PRO-1 dye displacement, fluorescence | 94% of 4,300 active | inhibition, % at 3 µM | AID 652068;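 active = inhibition above its plate's cutoff, the mean test-well inhibition plus 3 SD, cut at about 4.8% in these data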;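 note: 0% = DNA dye mix with DMSO and 100% = 100 µM mitoxantrone; hits displace the dye from DNA and so lower well fluorescence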
DNA CAG DR: DNA CAG dye complex inhibition, dose response counter-screen; shares compounds with rCAG RNA binder; DNA CAG/GTC duplex TO-PRO-1 dye displacement fluorescence; IC50, µM; 20% of 250 active; AID 686960; in the data active = IC50 below about 10 µM
* = called active by the depositor; i = inactive; . = no result given.

SMILES	NadD block	MsrA inh	MsrA act	rCAG RNA binder	rCAG binder conf	dCAG dye counter	others
CC(=O)Oc1ccc(C(=O)Nc2cccc(C(=O)Nc3ccccc3C(=O)O)c2)cc1	-10.9	0.8	-3.0	50.1*	43.9*	11.8*
COc1ccc(CN(C)CC(=O)Nc2cc3oc4ccccc4c3cc2OC)c(OC)c1	1.2	-0.1	-4.5	2.4	.	.
COCCNc1nc(Nc2ccc(F)cc2)c2sccc2n1	0.5	1.5	-2.9	0.9	.	.
CCc1nc2c(OCC3CCCCC3)cccn2c1N(C)C(=O)c1ccccc1F	7.9	-0.5	0.7	1.1	.	.
O=C(N[C@H](Cc1ccc(Cl)cc1)C(=O)O)OCC1c2ccccc2-c2ccccc21	1.8	0.5	-2.3	40.0*	66.4*	23.6*
COc1ccc(-n2c(NC(=O)c3ccco3)c(C#N)c3nc4ccccc4nc32)cc1	6.4	2.0	-9.3	53.1*	42.9*	12.8*
Cc1ccc(-n2c(Cc3cccs3)nnc2SCC(=O)Nc2cccc3ccccc23)cc1	.	.	.	6.6	.	.
CCCc1cc(=O)[nH]c(SCC(=O)NC(=O)c2ccccc2)n1	-5.6	.	-6.8	.	.	.
Cc1ccc(S(=O)(=O)N2[C@@H](c3ccc(Cl)c(Cl)c3)C(C(=O)O)=C[C@H]2CC2CCCC2)cc1	14.3	0.4	-4.0	87.2*	86.3*	56.8*
COc1ccc(OC)c(C2C(C(=O)c3cc4ccccc4o3)=C(O)C(=O)N2c2cc(C)on2)c1 (stereo unspecified)	15.6	2.6	-4.9	38.2*	42.3*	12.3*
CCOCc1nnc(NC(=O)C2c3ccccc3Oc3ccccc32)s1	-11.1	-0.2	-4.1	-3.6	.	.
CN(c1ccccc1)S(=O)(=O)c1ccc(Cl)c(C(=O)Nc2nc3ccccc3[nH]2)c1	11.4	-0.7	-3.5	6.6	.	.
CC1CCc2c(C(=O)Nc3ccc(N4CCOCC4)cc3)csc2C1 (stereo unspecified)	-1.5	1.0	-3.7	-3.8	.	.
O=[N+]([O-])c1ccccc1/C=C/C=N/n1c(-c2ccccc2)n[nH]c1=S	6.1	4.1	-2.6	28.3	.	.
CCC1(c2ccc(F)cc2)NC(=O)N(CC(=O)N2CCN(S(=O)(=O)c3ccc(C)cc3)CC2)C1=O (stereo unspecified)	3.2	-0.9	-0.9	-2.4	.	.
Cc1ccccc1S(=O)(=O)NC(=O)C1(C)CCN1C(=O)C1(c2ccc(Cl)cc2)CCC1 (stereo unspecified)	1.8	-0.6	-2.7	47.6*	36.7*	8.8*
COc1ccccc1NC(=O)NNC(=O)c1cc2ccccc2cc1O	-4.3	1.4	-1.5	41.7*	33.7	11.2*
COc1ccc(/C=C/C(=O)Nc2ccc3c(c2)CCC3)cc1OC	-13.7	2.4	-7.1	2.6	.	.
CCN(CC)S(=O)(=O)c1ccc(C)c(NC(=O)CNCCN(C(C)C)C(C)C)c1	1.3	-0.4	-1.7	-6.8	.	.
COc1cccc(C2C(C(=O)c3cc4ccccc4o3)=C(O)C(=O)N2c2cc(C)on2)c1 (stereo unspecified)	10.0	1.0	-3.1	48.1*	52.4*	18.1*
O=C(CN1c2ccccc2Sc2ccccc21)NNC(=S)Nc1ccc(Cl)cc1	14.2	-0.4	-1.1	61.7*	64.6*	30.8*	DNA CAG DR=i
COC(=O)c1c(NS(=O)(=O)Cc2ccccc2)sc2c1CCCC2	-4.0	0.1	0.6	48.0*	46.6*	15.8*
COc1ccc(/C=N/Nc2ccccc2C(=O)O)cc1Cn1cc([N+](=O)[O-])cn1	4.7	2.5	-1.9	49.5*	39.6*	13.0*
Cc1ccc(NC(=S)N/N=C/c2c(C)[nH]c3ccccc23)cc1	13.8	2.1	-4.9	30.1	.	.
CC(C)OC(=O)c1c(NS(=O)(=O)c2ccccc2)sc2c1CCCC2	9.7	0.5	-11.8	35.3*	49.5*	14.0*
NC(c1ccccc1)c1csc(NC(=O)Nc2cccc(Cl)c2)n1 (stereo unspecified)	0.8	0.3	-0.2	48.0*	37.4*	16.7*
COc1ccc2ccccc2c1C=Nn1c(-c2cc(-c3ccccc3)n[nH]2)n[nH]c1=S	.	.	.	69.5*	58.3*	27.5*
Cc1ccc(SC(CC(=O)c2ccc(F)cc2)C(=O)O)cc1 (stereo unspecified)	-8.1	1.0	-11.9	1.3	.	.
Cc1ccc(OCCSc2nc3ccccc3n2CC(=O)O)cc1	3.3	0.8	-4.5	11.1	.	.

Screening results: PubChem, several laboratories
